Reference: PubChem BioAssay AID1745848 (National Center for Advancing Translational Sciences (NCATS), 2022)
About 940 (45%) of roughly 2,100 compounds were called active. Another 48% or so got no clear call; they are omitted. The call rests on the fitted dose curve; in most records, active means well fitted inhibition curve with a large enough effect; inconclusive means small, poorly fitted or top-dose-only effect; inactive means no such curve, though single readings can be large or run the other way. The set was probably picked from earlier hits. Some of the results follow.

experiment: Confirmatory qHTS for Inhibitors of ATXN expression; settings: ATXN2-luciferase reporter cells, luminescence, 24 h; series mostly up to 11.5 µM; activity change, negative = inhibition: at the top concentration; further: nearly all actives have a fitted effect of over 65% in size;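 on activity change, negative = inhibition: 0% = DMSO vehicle wells and -100% = medium-only wells without cells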
From the text: PI: Daniel Scoles Ph.D. University of Utah School of Medicine, Salt Lake City, Utah MLPCN Grant: NS073009 Spinocerebellar ataxia type 2 (SCA2) is a multisystem neurodegenerative disease caused by a dominantly acting mutation leading to expansion of a polyQ domain in the ataxin-2 protein (ATXN2). SCA2 patients develop progressive ataxia and later lose function in other neuronal systems. Prominent parkinsonian signs develop in some patients. Like many neurodegenerative disorders, no symptomatic or disease-modifying treatments are known. The primary objective of the proposed research is to identify compounds inhibiting ATXN2 expression and to test them for efficacy in SCA2 mouse models. We have developed a cell-based assay paired with an in vivo mouse model using identical luciferase expression constructs. This approach takes advantage of an ATXN2-luciferase transgene, with the luciferase gene flanked by the upstream and downstream portions of the ATXN2 gene. Here we describe a 5-7 dose quantitative high thoroughput screen (qHTS) for compounds lowering ATXN2 expression. We screened the NIH Molecular Libraries Small Molecule Repository (MLSMR) and NCGC's mechanistically annotated (MIPE) and drug repurposing (NPC) collections of compounds for lowering expression of an ATXN2-luciferase reporter in HEK-293 cells. The assay is a multiplexed cell viability assay to ensure target reduction in the absence of cytotoxicity. Secondary qHTS assays included a CMV-luciferase reporter expressed in HEK-293 cells as well as a biochemical assay using recombinant luciferase to detect inhibitors of the reporter enzyme. Compounds that inhibit ATXN2 expression but is not cytotoxic were selected for confirmatory and secondary screens.
PROTOCOL TABLE (as described by Inglese J, Shamu CE and Guy RK. 2007) SEQUENCE No. (e.g., 1, 2, 3, etc.); PARAMETER (e.g., Cells, Incubation, Reagent, etc.); VALUE; DESCRIPTION. 1; Cells; 4 uL; white, solid bottom, 1536-well Greiner assay plate. 2; Incubation; 2 hr; 37 degree C in 5% humidified CO2. 3; Compounds; 23 nL; Kalypsis pintool (Wako USA) equipped with a 1536-well pin head. 4; Incubation; 24 hr; 37 degree C in 5% humidified CO2. 5; Reagent; 1 uL; Gly-Phe-7-Amino-4-trifluoromethylcoumarin. 6; Incubation; 30 min; 37 degree C in 5% humidified CO2. 7; Detection; Fluorescence; ViewLux plate reader (PerkinElmer). 8; Reagent; 3 uL; SteadyGlo luciferase solution (Promega). 9; Incubation; 5 min; room temperature. 10; Detection; Luminescence; ViewLux plate reader (PerkinElmer). NOTES (numbers refer to Sequence numbers above) 1. […] expressing ATXN2-luciferase reporter were suspended in phenol-red free DMEM and dispensed in assay plates using a Multidrop Combi dispenser (Thermo Fisher Scientific). Wells containing medium only were plated on each plate, and values were used to normalize (100% inhibition) in the luciferase and CellTiter-Fluor assays. 2. Assay plates were incubated. Evaporation was prevented by covering assay plates with metal lids containing holes to allow gas diffusion. 3. Compounds were added in a dose response manner with the final concentrations of 57, 11.4, 2.28, 0.46, 0.091, 0.018, 0.0037 uM. Vehicle-only plates, with DMSO being pin-transferred to columns 5-48, were inserted uniformly at the beginning and the end of each library to monitor and record any shifts in assay performance. 5. 125 uM Gly-Phe-7-Amino-4-trifluoromethylcoumarin (MP Biomedicals) working concentration was used at a final concentration of 25 uM. 7. To assess cell viability; the assay plates were read using the ViewLux high-throughput CCD imager (PerkinElmer), wherein single end-point fluorescence measurement was acquired (excitation 405/10; emission 540/25 nm). 8. Detection reagent SteadyGlo Luciferase (Promega) was added to the assay plate. 10. Luminescence is then measured on the ViewLux imager equipped with a clear emission filter using a 2 sec exposure. […]
Potency means the concentration at half of the fitted maximal effect.

Activity change, negative = inhibition, inactive:
N#Cc1ccccc1NC(=O)C1SC(=Nc2ccccc2)C(C(=O)Nc2ccc(Cl)cc2)=C1N (configuration not stated) -3.14%, Cc1ccc(-c2nc3cc(Br)cnc3nc2-c2ccc(C)cc2)cc1 -7.66%, CCOC(=O)Nc1ccc(N2CCOCC2)c(S(=O)(=O)Nc2ccc(Cl)cc2)c1 -19.7%, OC(c1ccccc1)(c1nc(-c2ccc3ccccc3c2)cs1)C(F)(F)F (configuration not stated) 26.4%, CCOC(=O)N(C)c1c(CC)nc2c(OCc3ccccc3OC)cccn12 -25.4% [at 57.5 µM], COC(=O)Cc1[nH]n(-c2nc3ccccc3s2)c(=O)c1C(C)=Nc1ccc(C)cc1 -90.6% [at 57.5 µM], CN(C)C(=O)c1cccc(-c2cnc3c(NC=O)cc(-c4ccc(F)cc4)cn23)c1 -12%, COc1ccc(-c2cc(NC=O)c3ncc(-c4cccc(C(=O)NCCN(C)C)c4)n3c2)cc1 -22.5% [at 57.5 µM], COc1cccc(OCC(=O)Nc2cc(Cl)ccc2Oc2ccccc2)c1 -25.3%, OC(c1ccccc1)(c1nc(-c2cc3ccccc3o2)cs1)C(F)(F)F (configuration not stated) 8.38% [at 57.5 µM], CN(C)C(=O)c1cccc(-c2cnc3c(NC=O)cc(-c4ccccc4N(C)C)cn23)c1 -13%, Cc1ccc(SC2=C(Sc3ccc(C)cc3)C(=O)c3ccccc3C2=O)cc1 6.96% [at 57.5 µM], CC1(C(=O)NCc2ccco2)CCN1C(=O)C1(c2ccccc2)CC1 (configuration not stated) 2.15%, COc1ccc(N=Cc2cc3c(cc2O)OC(N)=C(C#N)C3c2ccccc2)cc1 (configuration not stated) -25.5%, Cc1c(C(=O)NCc2ccc(Cl)c(Cl)c2)sc(=O)n1Cc1ccc(S(C)(=O)=O)cc1 -22.8%, CC(C)(C)c1ccc(CC(=O)N2CCC2(C)C(=O)Nc2cnc3ccccc3c2)cc1 (configuration not stated) -28.3%, O=C(NC(=S)N1CCN(c2ccc(F)cc2)CC1)c1cccs1 -6.64%, CCOC(=O)c1c(NC(=O)COC(=O)c2ccccc2NC)sc(C(=O)N(C)C)c1C -24%

Potency, active:
COc1ccc2[nH]c3c(N4CCC(O)(c5cccc(C(F)(F)F)c5)CC4)ncnc3c2c1 2.82 µM, COc1nn(-c2ccccc2)c(=O)c(Cl)c1Cl 1.41 µM, NC(=Nc1nc(-c2ccccn2)cc2ccccc12)c1ccccn1 0.0562 µM, Cc1cc(Br)c(OCc2ccc(C(=O)N/N=C3\CC4CC=CC34)cc2)c(Br)c1 (configuration not stated) 28.2 µM, O=C(CNC(=O)c1ccccc1Br)N/N=C/c1cc(Br)ccc1O 2 µM, CCCCCn1c(=N)n(CC(O)COc2ccccc2OC)c2ccccc21 (configuration not stated) 2.51 µM, CN1C(=O)/C(=C\c2ccccc2F)Sc2ccc(C(=O)NC3CCN(Cc4ccccc4)CC3)cc21 3.16 µM, Oc1ccc(Cl)c2cccnc12 28.2 µM, O=C(Nc1ccc(Cl)cc1)Nc1nc(-c2sccc2Br)cs1 6.31 µM, Cc1cc(C2=NNC(=NC3CC3)SC2)c(C)n1-c1ccccc1F 0.126 µM, O=C(NCc1ccccc1C(F)(F)F)c1cccc2c1C(=O)c1ccc(N3CCC(N4CCCCC4)CC3)cc1S2(=O)=O 3.16 µM, CNc1ccccc1C(=O)OC(C)C(=O)Nc1ccc(Cl)cn1 (configuration not stated) 2 µM, Cc1cccc(OCCCC(=O)Nc2nccs2)c1 3.16 µM, O=C(CNC(=O)C1COc2ccccc2O1)N/N=C/c1ccc(O)cc1O (configuration not stated) 2.51 µM, COc1ccc(C(=O)Nn2c(SCC(=O)c3ccccc3)nc3ccccc3c2=O)cc1 15.8 µM, O=C(C(Br)=Cc1ccccc1)c1ccccc1 10 µM, COc1cccc(/C=N/NC(=O)c2nc(-c3ccccc3)cc(-c3ccccc3)n2)c1O 1 µM, COc1ccc(-c2noc(CCCC(=O)NC3CCCC3)n2)cc1 8.91 µM, O=C(N/N=C/c1sc(N2CCOCC2)nc1-c1ccccc1)c1ccccc1O 28.2 µM, Cc1cc(C)n(CCC(=O)N/N=C/c2ccc(O)cc2O)n1 3.16 µM, NC(Cc1ccccc1)c1csc(Nc2ccc(C(F)(F)F)cn2)n1 (configuration not stated) 31.6 µM, CS/C(=C\[N+](=O)[O-])Nc1ccc(OC(F)(F)F)cc1 11.2 µM, Clc1ccc(C[n+]2cc(-c3ccccc3)n3c2CCCCC3)c(Cl)c1 15.8 µM, CCOC(=O)c1ccc(N=c2sc(C(=O)OC)cc(=O)n2-c2ccc(C(=O)OCC)cc2)cc1 3.98 µM, CCN1CCN(C(c2ccc(C(F)(F)F)cc2)c2ccc3cccnc3c2O)CC1 (configuration not stated) 3.55 µM, Cc1ccc(SCCC(=O)N/N=C/c2ccccc2O)cc1 3.55 µM, Cc1cc(Nc2cccc([N+](=O)[O-])c2)n2c(nc3ccccc32)c1C#N 1.12 µM, Nc1c2ccccc2nc2ccccc12 3.55 µM, Cc1cc(C)cc(NC(=O)CCc2nc3sc4c(c3c(=O)[nH]2)CCCC4)c1 0.708 µM, O=C(N/N=C\c1cc(Br)ccc1O)c1ccc(S(=O)(=O)N2CCCCC2)cc1 0.794 µM, OC(c1cc(F)cc(Cl)c1)c1ncc(-c2cccc(C(F)(F)F)c2)[nH]1 (configuration not stated) 3.16 µM, CN(C)C(=O)CSc1nc(-c2ccccc2)nc2c1CCCC2 17.8 µM, COc1ccc(/C=C/C(O)=C2/C(=O)N(C)C3(C)CC2c2ccccc2O3)cc1 (configuration not stated) 20 µM, N/C(=C\C(=O)c1cc(Cl)ccc1O)C(Cl)(Cl)Cl 3.16 µM, O=S(=O)([N-]c1nc2ccccc2nc1-[n+]1ccc(Cc2ccccc2)cc1)c1ccc(Br)s1 8.91 µM, O=C(N/N=C\c1c(O)ccc2ccccc12)c1cncc(Br)c1 0.251 µM, O=C(N/N=C/c1ccc([N+](=O)[O-])o1)c1ccc2c(c1)OCO2 14.1 µM, Cc1cc(C)c(S(=O)(=O)/N=C2\C=C(Nc3ccc(C(=O)O)cc3)C(=O)c3ccccc32)c(C)c1 1.78 µM, CCCCOc1ccccc1NC(=O)Cn1c(-c2nonc2N)nc2ccccc21 3.98 µM, CCOC(=O)c1ccc2ncc(C(=O)OCC)c(Nc3ccc(N4CCOCC4)cc3)c2c1 3.98 µM, Cc1ccc(C)c(NC(=O)CSc2n[nH]c(-c3ccccn3)n2)c1 22.4 µM, CN(CC(=O)NCc1ccc(F)cc1)CC(=O)Nc1ccc(Cl)c(C(F)(F)F)c1 25.1 µM, CCn1c2ccccc2c2cc(/C=N/n3cnnc3)ccc21 1.58 µM, O=C(Cc1ccc(-c2ccccc2)cc1)Nc1ccccn1 15.8 µM, Oc1ccc(C[C@@H]2CNCCN2CCc2cc(C(F)(F)F)cc(C(F)(F)F)c2)cc1 3.16 µM, CCOC(=O)c1c(NC(=O)COC(=O)CNC(=O)c2ccco2)sc(C)c1C 2.51 µM, Cc1ccn2c(Nc3ccccc3C)c(-c3ccccn3)nc2c1 3.55 µM, OCCN1CCN(C(=S)c2ccc(-c3ccccc3)cc2)CC1 1.78 µM, COc1ccc(C)cc1Nc1nc(N)c2cc(OC)c(OC)cc2n1 2.82 µM, O=C(Nc1nc(-c2ccccn2)cs1)c1ccco1 4.47 µM, Nc1ccc2c(c1)OC1(CCCC1)O2 0.316 µM, COc1ccc(/C=C2\SC(=S)N(CCCC(=O)NNC(=O)c3ccccc3O)C2=O)cc1 3.98 µM, Cc1ccc(C(=O)NCCN2C3=NC[C@@H](Cc4ccccc4)N3C[C@H]2Cc2ccc(O)cc2)cc1Br 2.82 µM, Fc1ccc2[nH]c3c(N4CCc5ccccc5C4)ncnc3c2c1 3.98 µM, CCC(C)N1C(=O)S/C(=C/c2ccc(Sc3nc4ccccc4[nH]3)o2)C1=O (configuration not stated) 11.2 µM, O=C(N/N=C/c1cc(Br)cc(Br)c1O)c1cccc(N2CCCC2=O)c1 2 µM, Nc1cccc2nc3ccccc3cc12 7.94 µM, COc1ccc(Cl)cc1C(Nc1cccnc1)c1ccc2cccnc2c1O (configuration not stated) 12.6 µM, Cc1cc(C)cc(NC(=O)CSc2nc3nc(C)cc(C)c3c(=O)[nH]2)c1 28.2 µM, O=c1[nH]c(=O)n(C2C[C@H](O)[C@@H](CO)O2)cc1C(F)(F)F (some centres not stated) 1.26 µM, COc1ccc(Cc2nnc(N/N=C/c3ccccc3O)[nH]c2=O)cc1OC 1.58 µM, COc1ccc(-c2nn(-c3ccccc3)cc2C(=O)NC(=S)NNC(=O)c2ccncc2)cc1 15.8 µM, COc1cc(C=CC(=O)c2cc(OC)c(OC)c(OC)c2)cc(OC)c1OC 8.91 µM, CCCCn1c2ccc(F)cc2c2nnc(NN)nc21 28.2 µM, O=C(NNC(=O)C12CC3CC(CC(C3)C1)C2)c1ccccn1 8.91 µM, CCC1=C(CC2NCCc3ccccc32)CC2c3cc(OC)c(OC)cc3CCN2C1 (configuration not stated) 8.91 µM, Cc1ccc(C)c(S(=O)(=O)N2CCN(c3ncnc4sccc34)CC2)c1 0.631 µM, COc1cc2ccnc(Cc3cccc(OC)c3OC)c2cc1OC 1 µM, CCCCC(=O)NC(c1ccc(OC)c(OC)c1)c1ccc2cccnc2c1O (configuration not stated) 2.82 µM, O=C(Nc1ccc(N2CCOCC2)c(Cl)c1)c1c(F)c(F)c(F)c(F)c1F 1.26 µM, CCCCC(=O)NC(c1ccc(N(C)C)cc1)c1ccc2cccnc2c1O (configuration not stated) 1.26 µM, Cc1cc(N2CCN(C)CC2)ccc1NC(=O)c1ccc(-c2ccc(Cl)cc2)o1 14.1 µM, CCc1ccc(-c2csc(NC(=O)C3CC(=O)N(c4ccc5c(c4)OCCO5)C3)n2)cc1 (configuration not stated) 11.2 µM, Cn1c(SCC(=O)N/N=C/c2ccc([N+](=O)[O-])s2)nnc1-c1ccccc1 17.8 µM
